Laboratory results taken from PubChem BioAssay AID598 (SRMLSC, 2007).
The whole screen tested about 85,000 compounds, of which about 5,100 (6%) were called active. The sample as a whole holds a higher share of actives than the screen did. Values without a mark were called inactive.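 How the source made its calls: active means viability at or below 40%; inactive means viability above 40%.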

Assay: proliferation blockers of H69AR lung cancer cells, primary screen, cell-based, human, 86K library (AID 598);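 further: multidrug resistant small cell line overexpressing MRP-1 efflux transporter; 100% = mean luminescence of untreated control wells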
Details: H69AR lung tumor viability, ATP luminescence, 72 h; at 10 µM; hits give low values

Compound	viability
CCOC(=O)c1ccccc1NS(=O)(=O)c1ccc(OC)cc1	18.2% (active)
Cc1ccc(OC(=O)c2ccccc2C(=O)OCC(F)(F)C(F)F)cc1	99.1%
Cc1noc(/C=C/c2ccco2)c1S(=O)(=O)N1CCC(C(=O)N2CCc3ccccc32)CC1	81.4%
CCOC(=O)c1[nH]c2c(c1C)C(=O)CC(c1ccc(N(C)C)cc1)C2 (stereo not given)	100%
C=CCn1c(N)c(C(=O)OCC(C)C)c2nc3ccccc3nc21	93.2%
Cc1nnc(OCC(=O)NCCC2=CCCCC2)c2ccccc12	101%
CCCc1nc2sc3c(c2c(=O)n1NC(=O)CCCl)CCCC3	36% (active)
CCN1C(=O)/C(=C\N2CCOCC2)SC1=S	86.2%
COC(=O)c1cc(OC)ccc1-c1ccc(OC)cc1	29.3% (active)
Nc1ccc(-c2nnc(-c3ccc(-c4ccccc4)cc3)o2)cc1	55%
Cc1noc(NS(=O)(=O)c2ccc(N/C=C/C(=O)c3ccccc3)cc2)c1C	76.1%
Cc1cccc(N(C(=O)c2ccc(CN3CCOCC3)o2)C(C(=O)NC2CCCCC2)c2ccc(F)cc2)c1 (stereo not given)	103%
Cc1nc2c(c(=O)n1Cc1ccco1)c1nc3ccccc3nc1n2Cc1ccccc1	11.2% (active)
CCSc1nnc(NC(=O)c2ccc(C)cc2)s1	103%
O=C(Cc1ccccc1)Nc1c(C(=O)N2CCCCCC2)cnn1-c1ccccc1	96.5%
Cc1nnc(SCC(=O)N2CCc3ccccc3C2)s1	85.3%
Oc1c(CN2CCN(c3ccc(F)cc3)CC2)cc(Cl)c2cccnc12	5.07% (active)
CC(=O)c1cccc(NC(=O)Nc2ccc(C)cc2)c1	95.3%
O=C(OC1CCOC1=O)c1ccc(-c2nc3ccccc3s2)s1 (stereo not given)	92.7%
O=C(COC(=O)c1ccc(S(=O)(=O)N2CCc3ccccc3C2)cc1)NC(=O)NCc1ccco1	18.3% (active)

Compound	viability
COc1ccccc1N1CCN(C(=O)CN(Cc2ccc(Cl)cc2)S(C)(=O)=O)CC1	86.8%
COc1ccc(C2CC(=O)Nc3cc(C)c(C)cc32)c(OC)c1OC (stereo not given)	78.6%
CC1(C)CC(CC(=O)O)C(=O)O1 (stereo not given)	98%
COc1cc(OC)cc(-c2cc3nc(C4CCN(C(=O)OC(C)(C)C)CC4)cc(=O)n3[nH]2)c1	106%
CCOc1cc(C(=O)Nc2c(C)ccc3nsnc23)cc(OCC)c1OCC	78.3%
CCC(=O)Nc1ccc(C(=O)Nc2cccc(OC)c2)cc1	64.6%
CN(Cc1nc2ccccc2c(=O)[nH]1)Cc1cc(=O)oc2ccc3ccccc3c12	91%
CC(C)(C)c1ccc(C(=O)NCCC(=O)NCc2ccco2)cc1	87.7%
COc1ccc(S(=O)(=O)Nc2ccc(F)cc2)c(C)c1C	101%
Cc1ccc(C2(C(F)(F)F)N=C3Sc4cc(C)cc(C)c4N3C(=O)N2)cc1 (stereo not given)	101%
Nc1c(-c2ccc(F)cc2)cnn1C1CCS(=O)(=O)C1 (stereo not given)	98%
CS(=O)(=O)N(CC(O)Cn1c2ccccc2c2ccccc21)c1cccc2ccccc12 (stereo not given)	1.71% (active)
Cc1ccccc1-n1nc(C)c2cc(C(=O)NC3CC3)sc21	66.4%
COC(=O)c1sccc1-n1cccc1C(=O)C(=O)N1CCCCC1	95.1%
CCOC(=O)c1cnc(SC)nc1Sc1ccc(Cl)cc1Cl	85.4%
COc1ccccc1NC(=O)c1ccc(C)s1	92.7%
CCOC(=O)c1c(C)oc2ccc(OCC(=O)N(CC)CC)cc12	38.9% (active)
CC(=O)Nc1ccc(NC(=O)c2sc3nc4c(c(-c5ccc(C)cc5)c3c2N)CCC4)cc1	30.2% (active)
O=C(Nc1ccc(Br)cc1)c1cccc(NC(=O)C2C3CC4OC(=O)C2C4C3)c1 (stereo not given)	79.9%
CCCNC(=O)c1ccccc1NC(=O)CSCc1ccc(OC)cc1	83.9%

Compound	viability
CCN(c1ccccc1)S(=O)(=O)c1ccc(N)cc1	89.9%
Cc1ccc(C(=O)N2CCCC2)c(F)c1F	87.4%
COc1cccc2c1OCC1COc3c(c(=O)n(C)c(=O)n3C)C21 (stereo not given)	94.9%
COc1ccc(NC(=O)CSc2nc(NS(=O)(=O)c3ccc(C)cc3)cc(=O)[nH]2)cc1	109%
CCOCCOCCC(C(=O)O)P(=O)(c1ccccc1)c1ccccc1 (stereo not given)	103%
CCCCN(CC)CCCNC(=O)CS(=O)(=O)Cc1nc(-c2cccc(OC)c2)oc1C	88.1%
Cc1ccc(Nc2nc(CSc3nnnn3-c3ccccc3)cc(=O)[nH]2)cc1	23.1% (active)
COC(=O)/C(NC(C)=O)=C(\C)c1ccc(Cl)cc1	102%
COc1ccc2c(c1)CCc1c(C(=O)N3CCc4ccccc4C3)noc1-2	94.9%
Cc1cc(C)c2c(n1)nn1c(N3CCN(c4cccc(Cl)c4)CC3)cc(C)nc21	17.6% (active)
CCOc1cc(N2CCOCC2)c(OCC)cc1NC(=O)COc1cccc2cccnc12	21.9% (active)
O=C(Cn1c(=O)sc2ccccc21)Nc1nc2c(s1)CCCC2	63.2%
Cc1nc2cc(NC(=O)NCc3ccccc3)ccc2o1	95.1%
Cc1sc2nc(SCC(N)=O)n(C)c(=O)c2c1C	84.1%
CCCCCOC(=O)c1ccc(N2C(=O)C3C4C=CC(C4)C3C2=O)cc1 (stereo not given)	95.1%
COc1ccc(-c2oc(/N=C/N3CCCC3)c(C#N)c2-c2ccc(OC)cc2)cc1	99.1%
CCN(CC)CC(=O)c1c[nH]c2ccc(OC)cc12	77.2%
Oc1c(Cl)cc(Cl)c(Cl)c1Cc1c(O)c(Cl)cc(Cl)c1Cl	13.5% (active)
Cc1ccc(OC(=O)c2cc3ccccc3o2)cc1	104%
O=C(CN(c1ccccc1)S(=O)(=O)c1ccc(Cl)cc1)Nc1ccccc1C(=O)N1CCCC1	84.3%
